# From the supplement of paper PMC4466140
# Tests used:
# Assay in all cases: SPOT peptide array binding signal intensity (averaged, normalized) (arbitrary units (background-subtracted, floor 0; scale differs between SH3 domains)); higher = stronger binding of the SH3 domain to the peptide
# AgAbp1 = molecular target: AgAbp1
# Summary of the method: (§1)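 Binding signal refers to normalized, background-subtracted spot intensity averaged over replicates, expressed in arbitrary units that differ between domains. GST-fused SH3 domains from four yeast species were incubated at 10 μg/ml overnight at 4°C on cellulose membranes of synthetic 15-mer peptides with cysteines replaced by serines. Bound protein was detected with anti-GST antibody, an HRP anti-mouse secondary and luminol, and quantified with Genespotter.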
# AgBbc1 = molecular target: AgBbc1
# Summary of the method: as §1
# AgBem1-D1 = molecular target: AgBem1-D1
# Summary of the method: as §1
# AgBzz1-D1 = molecular target: AgBzz1-D1
# Summary of the method: as §1
# AgBzz1-D2 = molecular target: AgBzz1-D2
# Summary of the method: as §1
# AgCyk3 = molecular target: AgCyk3
# Summary of the method: as §1
# AgFus1 = molecular target: AgFus1
# Summary of the method: as §1
# AgHof1 = molecular target: AgHof1
# Summary of the method: as §1
# AgHse1 = molecular target: AgHse1
# Summary of the method: as §1
# AgLsb1 = molecular target: AgLsb1
# Summary of the method: as §1
# AgLsb4 = molecular target: AgLsb4
# Summary of the method: as §1
# AgMyo5 = molecular target: AgMyo5
# Summary of the method: as §1
# AgNbp2 = molecular target: AgNbp2
# Summary of the method: as §1
# AgRvs167 = molecular target: AgRvs167
# Summary of the method: as §1
# AgSho1 = molecular target: AgSho1
# Summary of the method: as §1
# AgSla1-D1-D2 = molecular target: AgSla1-D1-D2
# Summary of the method: as §1
# AgSla1-D3 = molecular target: AgSla1-D3
# Summary of the method: as §1
# CaAbp1-D1 = molecular target: CaAbp1-D1
# Summary of the method: as §1
# CaAbp1-D2 = molecular target: CaAbp1-D2
# Summary of the method: as §1
# CaBbc1 = molecular target: CaBbc1
# Summary of the method: as §1
# CaBem1-D1 = molecular target: CaBem1-D1
# Summary of the method: as §1
# CaBzz1-D1 = molecular target: CaBzz1-D1
# Summary of the method: as §1
# CaBzz1-D2 = molecular target: CaBzz1-D2
# Summary of the method: as §1
# CaCyk3 = molecular target: CaCyk3
# Summary of the method: as §1
# CaFus1 = molecular target: CaFus1
# Summary of the method: as §1
# CaHof1 = molecular target: CaHof1
# Summary of the method: as §1
# CaHse1 = molecular target: CaHse1
# Summary of the method: as §1
# CaLsb1 = molecular target: CaLsb1
# Summary of the method: as §1
# CaLsb4 = molecular target: CaLsb4
# Summary of the method: as §1
# CaMyo5 = molecular target: CaMyo5
# Summary of the method: as §1
binder,measurement,setting,value
ATKSASPTLPTRRSR,SPOT peptide array binding signal intensity,AgAbp1,938
same,SPOT peptide array binding signal intensity,AgBbc1,899
same,SPOT peptide array binding signal intensity,AgBem1-D1,133
same,SPOT peptide array binding signal intensity,AgBzz1-D1,99.5
same,SPOT peptide array binding signal intensity,AgBzz1-D2,45
same,SPOT peptide array binding signal intensity,AgCyk3,2
same,SPOT peptide array binding signal intensity,AgFus1,28
same,SPOT peptide array binding signal intensity,AgHof1,180
same,SPOT peptide array binding signal intensity,AgHse1,114
same,SPOT peptide array binding signal intensity,AgLsb1,18.5
same,SPOT peptide array binding signal intensity,AgLsb4,1800
same,SPOT peptide array binding signal intensity,AgMyo5,5.5
same,SPOT peptide array binding signal intensity,AgNbp2,39.5
same,SPOT peptide array binding signal intensity,AgRvs167,192
same,SPOT peptide array binding signal intensity,AgSho1,≤ 0
same,SPOT peptide array binding signal intensity,AgSla1-D1-D2,74.5
same,SPOT peptide array binding signal intensity,AgSla1-D3,11.8
same,SPOT peptide array binding signal intensity,CaAbp1-D1,434
same,SPOT peptide array binding signal intensity,CaAbp1-D2,1090
same,SPOT peptide array binding signal intensity,CaBbc1,986
same,SPOT peptide array binding signal intensity,CaBem1-D1,51
same,SPOT peptide array binding signal intensity,CaBzz1-D1,223
same,SPOT peptide array binding signal intensity,CaBzz1-D2,195
same,SPOT peptide array binding signal intensity,CaCyk3,56
same,SPOT peptide array binding signal intensity,CaFus1,35
same,SPOT peptide array binding signal intensity,CaHof1,4
same,SPOT peptide array binding signal intensity,CaHse1,8.75
same,SPOT peptide array binding signal intensity,CaLsb1,0.75
same,SPOT peptide array binding signal intensity,CaLsb4,6350
same,SPOT peptide array binding signal intensity,CaMyo5,6
